± gives the standard deviation of the averaged measurements. Whole data set: some 33,000 sequences, median “E-score (rank enrichment, -0.5 to 0.5)” near -0.0028, cut for the highest 2% near 0.23. The sample as a whole holds a higher share of the highest values than the screen did.
These sequences were tested on 2Sb-muMax20 (muMax20 with two 1,3-bis(methyl)benzene Cys staples, A13C/A17C and Q88C/A92C, C-terminal Lys) (assay: PBM 8-mer E-score (E-score (rank enrichment, -0.5 to 0.5)); higher = stronger preferential binding).
Experimental: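 Protein binding microarray (universal PBM chip covering all 10-mers in fixed probe flanks) with chemically synthesized human Max(13-93) bHLH-LZ analogs (not full-length Max) bearing noncanonical residues (hArg, Tha, Aib, Nle at 65) and aromatic Cys staples. Read-out per 8-mer (and its reverse complement): E-score (rank-based enrichment, -0.5 to 0.5) and Z-score of median probe intensity.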

Sequence | PBM 8-mer E-score
CTTGTTTC | 0.169 ± 0.026
TGAATGCA | 0.167 ± 0.015
CAAGGTTA | -0.0419 ± 0.083
CTTCTCTC | -0.021 ± 0.036
ATAAATAA | 0.111 ± 0.012
CGTTTAGC | 0.00586 ± 0.16
GATCATAA | 0.278 ± 0.0031
GTGGGGAA | 0.293 ± 0.012
CCCCCCAG | -0.319 ± 0.18
CGAGTTAA | 0.0575 ± 0.082
ACATGTGA | 0.308 ± 0.033
CCACGTAG | -0.0491 ± 0.031
AATTCCCA | 0.251 ± 0.056
CAATAGAC | 0.109 ± 0.022
AGTTAATC | 0.0432 ± 0.046
ATATGATA | 0.257 ± 0.058
ATATAACG | 0.288 ± 0.0086
CACACCTA | 0.251 ± 0.023
AACATGTA | 0.258 ± 0.027
ATATTCAA | 0.171 ± 0.023
ATGAATTC | 0.133 ± 0.015
CAAGGAGA | -0.121 ± 0.026
AAGTTCGG | -0.224 ± 0.029
CTAGGCAA | -0.167 ± 0.047
ATGCGAGA | -0.0394 ± 0.1

Sequence | PBM 8-mer E-score
AATGCGCT | 0.0765 ± 0.063
AAAGTTTA | 0.249 ± 0.022
GTATATAA | 0.119 ± 0.015
AACGTGGA | 0.0893 ± 0.031
GTATAAAC | 0.186 ± 0.0026
ACAAAATA | 0.193 ± 0.13
GGGGTCAA | 0.109 ± 0.11
CAATACAC | 0.0179 ± 0.049
AAAGGTAG | 0.176 ± 0.01
AAGTTTAT | 0.263 ± 0.011
ATTTGTTC | 0.15 ± 0.058
AGCGAAAA | 0.212 ± 0.006
ACGTGAGG | 0.0924 ± 0.012
ATATTAGG | 0.287 ± 0.008
ATAACTTA | 0.0822 ± 0.028
ATGGTTAC | -0.0452 ± 0.019
CGCCCCCA | -0.0972 ± 0.11
ATGTGGAA | 0.173 ± 0.015
ATATCTTA | 0.124 ± 0.0016
GAGCCCGC | -0.24 ± 0.016
GCATATGA | 0.174 ± 0.045
GACCCCAA | 0.129 ± 0.058
AAGGTTCC | -0.178 ± 0.069
CATATTAC | 0.146 ± 0.071
ACTTACTC | 0.0212 ± 0.036

Sequence | PBM 8-mer E-score
GCTAATTA | 0.235 ± 0.039
ATGCTGAA | 0.0724 ± 0.024
CCGCGTAC | -0.0836 ± 0.06
ATAACGTC | 0.0413 ± 0.0089
CCTGTTTA | 0.137 ± 0.0084
ATCGGGAG | -0.0438 ± 0.039
AATATGAA | 0.271 ± 0.004
GGCTATTA | 0.116 ± 0.04
CCTTATAC | 0.175 ± 0.015
GACTATTA | -0.0384 ± 0.062
GCCAAATA | 0.136 ± 0.0084
ACCCCAAC | 0.217 ± 0.019
ATATATGC | 0.196 ± 0.029
CTTAACAC | 0.173 ± 0.015
ATGAATGC | 0.164 ± 0.06
AGATTTTG | 0.0113 ± 0.012
ACCCACCG | 0.0752 ± 0.014
CCCCCGCC | -0.0601 ± 0.073
ATCACGCC | 0.0526 ± 0.033
AAGCAATT | 0.187 ± 0.017
AGATGATC | -0.147 ± 0.013
CCCCCTTC | -0.174 ± 0.065
AGCGTATG | 0.0491 ± 0.018
CACTAGGC | -0.0625 ± 0.012
GGCGCGAC | -0.163 ± 0.064

Sequence | PBM 8-mer E-score
CCAACGCC | -0.0186 ± 0.026
ACATGCAG | 0.037 ± 0.07
ACGGAGCA | 0.0531 ± 0.012
ACCTGTGA | -0.138 ± 0.064
AATATTAA | 0.335 ± 0.045
AACCATTA | 0.276 ± 0.005
AAACATAA | 0.28 ± 0.013
CACGGCAC | -0.198 ± 0.045
AGACCCCC | -0.382 ± 0.044
CGATCCAA | -0.286 ± 0.0083
ATTACCCG | 0.0122 ± 0.03
CATTTCCG | -0.0659 ± 0.0054
AGCTAAAA | -0.0318 ± 0.011
CCCGCCCC | 0.241 ± 0.1
ACGCACAT | 0.235 ± 0.024
CGTTCTAC | 0.0207 ± 0.027
CCGCATAA | 0.184 ± 0.0044
GGTGGGGA | 0.302 ± 0.032
CATCTACA | 0.137 ± 0.025
AATACGCT | 0.188 ± 0.045
CAAGCGCC | -0.226 ± 0.091
TATACCCA | 0.0636 ± 0.015
AGACAATG | -0.0359 ± 0.045
GAAGGGGA | -0.0692 ± 0.0026
AACATAAT | 0.297 ± 0.014

Sequence | PBM 8-mer E-score
AACTGAGG | -0.066 ± 0.0013
ACGCTGAC | -0.0415 ± 0.018
ACGGGGTG | 0.118 ± 0.023
AGACGTGC | -0.124 ± 0.021
AAATGTGG | 0.114 ± 0.11
CCATGGGG | -0.134 ± 0.03
GAGGGTCA | -0.00483 ± 0.032
TATCATAA | 0.181 ± 0.012
ATTAACTA | 0.237 ± 0.012
CTAACAAG | 0.0426 ± 0.045
AGGGGCAA | 0.159 ± 0.017
AACATTAA | 0.0201 ± 0.011
CCACGTGC | 0.376 ± 0.054
AACGTGGG | 0.196 ± 0.0051
CACCCCAG | 0.262 ± 0.015
CTATTTAA | -0.0132 ± 0.0071
AAATAATC | -0.0306 ± 0.048
GACTGCCA | -0.0667 ± 0.023
GGGGATTA | 0.278 ± 0.013
ATCGTAAT | 0.246 ± 0.023
CTGAACTA | -0.149 ± 0.065
CGGTATTA | -0.1001 ± 0.00022
CCCACTCC | 0.241 ± 0.017
GAAGGTAA | 0.0664 ± 0.084
AACGTTAC | 0.0258 ± 0.019

Sequence | PBM 8-mer E-score
ACTTAAGA | 0.00227 ± 0.079
AATTCCAG | 0.0496 ± 0.043
TTACTAAA | 0.035 ± 0.037
ACACATAT | 0.124 ± 0.021
ACTATAAG | 0.0622 ± 0.044
AATATTAC | 0.26 ± 0.0093
AGTATTCC | 0.115 ± 0.061
TCCGTCGA | -0.0858 ± 0.034
AATAGCAA | 0.106 ± 0.11
CGCCCCGC | 0.072 ± 0.059
CACTAGAG | -0.0261 ± 0.065
CATGTTTC | 0.05 ± 0.033
ATTAATGA | 0.278 ± 0.055
GCGTGTTA | 0.0351 ± 0.018
CGGCAAAG | -0.127 ± 0.016
GAACCTTA | 0.14 ± 0.038
GATACTCC | -0.0231 ± 0.06
GACCCATA | 0.23906 ± 6.4e-05
ATATCTTC | 0.249 ± 0.029
CAACGATA | 0.0514 ± 0.023
CCACTCAA | 0.199 ± 0.032
ATGCGAGC | 0.00876 ± 0.045
ACCACGAC | -0.0523 ± 0.04
ATTGCATG | 0.13 ± 0.006
CAGCTCAG | -0.0712 ± 0.0083

Sequence | PBM 8-mer E-score
CTATTAGC | 0.0397 ± 0.078
CCGGTATC | -0.171 ± 0.092
ATAAGGAC | -0.0224 ± 0.047
CCTCACTA | 0.127 ± 0.035
CATAGACA | 0.0657 ± 0.028
CAAAATTA | 0.108 ± 0.0041
ACGAGGGG | 0.0607 ± 0.017
TGTATACA | 0.259 ± 0.05
AAATAGGC | 0.0499 ± 0.12
TAACGATA | 0.261 ± 0.025
AACCCATA | 0.229 ± 0.016
GCCCGAAC | -0.0411 ± 0.062
ACCCACGC | 0.0613 ± 0.043
AAATAGAC | 0.235 ± 0.0036
GAGTATTA | 0.12 ± 0.024
CACCCCTA | 0.228 ± 0.018
ACAATCTC | 0.149 ± 0.018
AACAAGTC | 0.232 ± 0.0046
GGGCCAGA | -0.122 ± 0.054
TCTCCCCA | 0.164 ± 0.047
AATTTCGT | 0.0796 ± 0.033
CCCCCACG | 0.0751 ± 0.11
GCCAACTA | 0.0147 ± 0.076
